High-throughput results as filed in PubChem BioAssay.
MCF10A rerep: DNA re-replication induction in MCF 10a cells; MCF 10A DNA re-replication, Hoechst nuclear intensity, 48 h; Potency, µM (doses to about 46.1 µM), inactives show at the highest dose activity, positive = re-replication, most hits filed as activators; 350,000 tested, 2.9% active; also: % of control where 0% means no effect; nearly all actives have a fitted effect of over 50% in size
HT1080NT lethal: kills 2HG-producing HT-1080-NT fibrosarcoma cells. HT-1080-NT fibrosarcoma viability, CellTiter-Glo ATP luminescence, 48 h. Potency, µM (highest dose often 46.1 µM), inactives show at the highest dose activity, negative = less viability, usual class: cytotoxic. 360,000 tested, 1.6% active. AID 686970;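 also: NT is the 2HG producing partner of a matched IDH1 knockdown line; 0% = DMSO-treated cells and -100% = media-only wells without cells; nearly all actives have a fitted effect of over 55% in size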
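HT-1080-NT; 750 cells/well; 5% FBS RPMI; 48 h compound, 37 degrees C; CellTiter-Glo luminescence; curve fitting and curve-class assignment.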
SW480 rerep: induces DNA re-replication in SW480 colon adenocarcinoma cells; Potency, µM (highest dose often 46.1 µM), for the others: at the highest dose re-replication activation, usual class: activators; 340,000 tested, 1.8% active; SW480 DNA re-replication, Hoechst DNA content imaging, 48 h; also: % of control where 0% means no effect; nearly all actives have a fitted effect of over 55% in size
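SW480 cells exposed to compounds for 48 hr at 37 C, 5% CO2, then Hoechst-stained 40 min. Nuclear DNA content imaged by fluorescence scanning (405 nm excitation, 500-530 nm emission); re-replication scored as increased high-intensity nuclei.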
KB-3-1 tox: KB-3-1 parental cell cytotoxicity; AID 1347075; KB-3-1 viability, CellTiter-Glo ATP luminescence, 72 h; Potency, µM (series often up to 46.1 µM), hits mostly cytotoxic; 400,000 tested, 1.4% active; also: % is scaled to controls: 0 for no effect and ±100 for the full control effect; nearly all actives have a fitted effect of over 60% in size
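Parental KB-3-1 adenocarcinoma cells in phenol-red-free DMEM with 10% FBS were pin-treated with compounds at several concentrations, incubated 72 h at 37 °C, and viability read by CellTiter-Glo luminescence; concentration-effect curves were fitted after normalization.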
HT1080 IDH1KD tx: toxicity to HT-1080 IDH1 knockdown cells (counter line). 360,000 tested, 2% active. HT-1080 IDH1 knockdown viability, ATP luminescence, 48 h. AID 686971. Potency, µM (highest dose often 46.1 µM), without a hit: top-dose activity, negative = toxicity, usual class: cytotoxic;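 also: 0% = DMSO wells and -100% = cell-free medium wells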
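CellTiter-Glo luminescence after 48 h compound exposure at 37 degrees C of IDH1-knockdown HT-1080 cells in 5% FBS RPMI. %Activity scaled between DMSO wells and cell-free media wells, with curves fitted and assigned curve classes.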
KB-V1 MDR tox: kills drug-selected multidrug resistant KB-V1 cells | 400,000 tested, 3.4% active | Potency, µM (series often up to 46.1 µM), hits mostly cytotoxic | KB-V1 MDR cells viability, CellTiter-Glo, 72 h | AID 1347076; also: % is scaled to controls: 0 for no effect and ±100 for the full control effect; nearly all actives have a fitted effect of over 60% in size
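Cytotoxicity via CellTiter-Glo luminescence after 72 h compound exposure at 37 degrees C. Cells: drug-selected KB-V1 line, DMEM phenol-red free plus 10% FBS. Compounds tested at multiple concentrations; normalized data fitted to concentration-effect curves.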
Active calls of the source: *; i = inactive; ? = inconclusive; nt = no result shown; ! = repeats disagree; [ ] = another dose, or the depositor's remark. An excerpt weighted towards active compounds, which were near 7.9% of everything screened. Calls follow the shape of the dose curve; as a rule, active = well fitted curve in the direction sought with a large enough effect; inconclusive = small, poorly fitted or top-dose-only effect, or another doubt; inactive = no such curve, though single readings can be large; an effect the other way counts as inactive or inconclusive. Potency is read from the fitted curve at half-maximal effect.

SMILES	MCF10A rerep	HT1080NT lethal	SW480 rerep	KB-3-1 tox	HT1080 IDH1KD tx	KB-V1 MDR tox
Cc1cc(OCCCC(=O)NCc2cccs2)ccc1Cl	3.0%	10.5%	?	i	-5.3%	i
O=C1CCCCC1CN1CCCCC1 (stereo unspecified)	-3.6%	nt	0.0%	nt	nt	nt
COc1cc2c(c(OC)c1OC)-c1ccc(O)c(=O)cc1[C@@H](NC(C)=O)CC2	16.4µM*	6.51µM*	18.4µM*	?	5.17µM*	?
COc1ccc(NC(=O)c2ccc(NC(=O)c3nc4nccc(C)n4n3)cc2)cc1	-2.1%	-8.0%[9.24 µM]	4.9%	i	-8.1%	?
CCSc1nnc(NC(=O)c2cccn(Cc3ccc(Cl)cc3)c2=O)s1	nt	nt	nt	i	nt	i
[O]=[Cd]	-1.0%	nt	-7.8%	nt	nt	nt
CN(C(=O)CNC(=O)OCc1ccccc1)c1ccc(Br)cc1C(=O)c1ccccc1Cl	8.2µM*	?	11.6µM*	2.31µM*	?	3.66µM*
COC(=O)C[C@]1(C(=O)OC)CN(C#N)N(c2ccc(Cl)cc2)C12c1ccccc1-c1ccccc12	5.17µM*	10.3µM*	?	5.17µM*	4.11µM*	5.8µM*
CCN(CC)P(=S)(c1c(C)nc2ccccn12)c1c(C)nc2ccccn12	65.1%	-12.0%	10.3µM*	?	?	i
Clc1ccc2c(c1)C(c1ccccc1)=NCc1nncn1-2	2.4%	nt	-3.7%	nt	nt	nt
Cc1oc2cc3oc(=O)c(CCC(=O)N4CCCCC4)c(C)c3cc2c1C	nt	nt	nt	i	nt	i
ClC1=C(Cl)C2(Cl)C(CBr)CC1(Cl)C2(Cl)Cl (stereo unspecified)	18.8µM*	nt	-5.8%	nt	nt	nt
COc1ccc(-c2noc(=O)n2Cc2cc(C)ccc2C)cc1	16.4µM*	?	?	?	?	?
Cc1ccc(-n2c(/C=C/c3cc(Br)cs3)nc3ccccc3c2=O)cc1	nt	nt	nt	i	nt	i
Cc1nn(-c2ccccc2)c2c1C(c1ccc3c(c1)OCO3)SCC(=O)N2 (stereo unspecified)	14.6µM*	13.7%	23.7%	i	-2.0%	?
CC(C)C(=O)Nc1ccc([N+](=O)[O-])c(C(F)(F)F)c1	-9.9%	-8.3%	-84.4%	i	-19.8%	?
COc1ccc(S(=O)(=O)N(C)C[C@H]2Oc3c(NC(=O)NC4CCCCC4)cccc3C(=O)N([C@H](C)CO)C[C@@H]2C)cc1	10.7%	-2.7%	?	i	-13.0%	i
Fc1ccc(C(OCCN2CCCC2)c2ccc(Br)cc2)cc1 (stereo unspecified)	?	16.4µM*	7.4%	i	16.4µM*	?
O=[N+]([O-])c1ccc([As](=O)(O)O)cc1	3.9%	nt	-7.0%	nt	nt	nt
O=c1[nH]c2ccccc2n1C1CCN(C(CCc2ccccc2)c2nnnn2C2CCCC2)CC1 (stereo unspecified)	nt	?	nt	?	?	3.26µM*
COc1cc2c(c(OC)c1OC)-c1ccc(O)cc1C(NC(C)=O)CC2 (stereo unspecified)	0.058µM*	?	0.058µM*	?	?	?
Ic1ccccc1CN[C@@H]1C2CCN(CC2)[C@@H]1C(c1ccccc1)c1ccccc1	?	18.4µM*	-1.6%	?	20.6µM*	16.4µM*
NC(=O)c1ccc(N)nc1	-34.0%	2.59µM*	?	i	4.61µM*	?
COc1ccc(CN2CCN(C(=O)COc3cccc(C)c3)CC2)c(OC)c1	18.7%	4.5%	?	i	-17.6%	2.31µM*
CCOC(=O)c1ccc(NC(c2ccc(N(C)C)cc2)P(=O)(OC(C)C)OC(C)C)cc1 (stereo unspecified)	?	-22.1%	?	i	-29.8%	i
Cc1c(NS(=O)(=O)c2ccccc2)ccc([N+](=O)[O-])c1Cl	20.6µM*	2.91µM*	2.9%	?	?	?
Cc1ccc(C2(O)CC(C)N(C)CC2C)cc1 (stereo unspecified)	1.2%	12.4%	-5.6%	i	7.9%	i
